# VP16 counter: VP16 counterscreen qHTS for inhibitors of ROR gamma transcriptional activity; Drosophila S2 Gal4-VP16 UAS-luciferase, luminescence, 20 h; Potency, µM (titrated, usually from 53.6 µM), for inactives: at the highest dose activity, negative = inhibition, hits mostly inhibitors; 3.5% of 310,000 active; AID 2546, 2010;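 note: Gal4-VP16 expression switched on by copper sulfate through the metallothionein promoter; potency is the fitted concentration of half-maximal effect; nearly all actives have a fitted effect of over 50% in size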
# RORg inh: qHTS for inhibitors of ROR gamma transcriptional activity. Drosophila S2 Gal4-RORgamma UAS-luciferase reporter, 20 h. Potency, µM (top dose mostly 53.6 µM), for inactives: at the highest dose activity change, negative = inhibition, hits mostly inhibitors. 5.4% of 310,000 active. AID 2551, 2010; note: potency is the fitted concentration of half-maximal effect; nearly all actives have a fitted effect of over 60% in size
# Target sequence (P51450 whole entry, looked up, the tested form may be a part): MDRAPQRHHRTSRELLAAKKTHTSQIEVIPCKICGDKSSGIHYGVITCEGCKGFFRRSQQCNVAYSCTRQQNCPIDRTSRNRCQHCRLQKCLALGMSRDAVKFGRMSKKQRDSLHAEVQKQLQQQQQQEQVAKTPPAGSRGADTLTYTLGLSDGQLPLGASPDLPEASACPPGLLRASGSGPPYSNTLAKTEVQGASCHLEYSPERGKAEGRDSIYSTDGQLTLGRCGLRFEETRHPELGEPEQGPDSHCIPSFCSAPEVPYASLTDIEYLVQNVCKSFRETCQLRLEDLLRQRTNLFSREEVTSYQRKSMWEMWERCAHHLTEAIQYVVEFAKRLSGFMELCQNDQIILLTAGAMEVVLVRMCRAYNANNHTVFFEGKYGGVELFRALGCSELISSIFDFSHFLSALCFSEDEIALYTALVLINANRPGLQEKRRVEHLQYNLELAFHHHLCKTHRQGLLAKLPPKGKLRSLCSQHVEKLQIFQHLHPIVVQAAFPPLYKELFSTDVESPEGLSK
#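 Schneider cells (Drosophila), stable Gal4 DBD–ROR gamma + UAS-luc; 1 hr cmpd preincubation; Cu2+ induction 700 uM final; 20 hr ambient; luminescence.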
# ELG1 DNA repair: qHTS screen for small molecules that inhibit ELG1-dependent DNA repair in human embryonic kidney (HEK293T) cells expressing luciferase-tagged ELG1. AID 504467, 2011. Potency, µM (titrated, usually from 46.1 µM), for inactives: at the highest dose activity change, negative = inhibition, actives largely listed as inhibitors. HEK293T ELG1-luciferase reporter, luminescence, 16 h; DNA damage induced by 5-fluorouridine. 2.3% of 330,000 active; note: potency is the fitted concentration of half-maximal effect; nearly all actives have a fitted effect of over 55% in size
#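 Reporter activity after DNA damage by 5-fluorouridine is monitored. Compound-treated cells incubate 16 hr at 37 °C, then ONE-Glo is added for 30 min before luminescence reading.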
# IL-1B inflam inh: qHTS for Inhibitors of Inflammasome Signaling: IL-1-beta AlphaLISA Primary Screen; activity change, % at 57.5 µM; 4.7% of 360,000 active; AID 743279, 2014; THP-1 LPS/ATP IL-1B secretion, AlphaLISA, 16 h; hits give low values; in the data active = activity change below about -50%; inconclusive = mostly about -30% to -49%
#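 Secreted IL-1B measured by AlphaLISA bead assay after 16 h compound exposure of THP-1 cells; compounds (final up to 57.5 uM) added 1 h before LPS (250 ng/mL) and ATP (1.25 mM) stimulation; lower signal means less secretion.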
# DT40 TDP1 no CPT: qHTS for Inhibitors of human tyrosyl-DNA phosphodiesterase 1 (TDP1): qHTS in cells in absence of CPT; DT40 Tdp1-/- hTDP1 cells, no CPT, ATP luminescence, 48 h; Potency, µM (highest dose often 46.2 µM), inactives show top-dose activity change, negative = growth inhibition, hits mostly inhibitors; 15% of 420,000 active; AID 686978, 2013; note: potency is the fitted concentration of half-maximal effect; nearly all actives have a fitted effect of over 55% in size
#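 Chicken DT40 Tdp1-/- cells stably complemented with human TDP1 were seeded at 400 cells/well with DMSO in place of 20 nM camptothecin. After compound pinning, cells grew at least 48 hr at 37 °C; viability read by CellTiter-Glo luminescence.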
# TDP1 cell CPT: qHTS for Inhibitors of human tyrosyl-DNA phosphodiesterase 1 (TDP1): qHTS in cells in presence of CPT; Potency, µM (highest dose often 46.2 µM), for inactives: at the top dose activity change, negative = growth inhibition, hits mostly inhibitors; AID 686979, 2013; 12% of 420,000 active; chicken DT40 Tdp1-/-;hTDP1 cells + 20 nM CPT, ATP luminescence, 48 h; note: potency is the fitted concentration of half-maximal effect; nearly all actives have a fitted effect of over 55% in size
#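 Cell growth measured by CellTiter-Glo luminescence after a minimum 48 h, 37 C compound exposure with 20 nM CPT in Tdp1-knockout DT40 cells stably expressing hTDP1, seeded 400/well; qHTS titration format.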
# An asterisk follows results filed as active; ? = inconclusive; · = not tested or not shown; [ ] = remark or other dose. Only some compounds are listed: those with a hit (about 21% of all), similar ones and a draw of the others. Unless noted, calls come from the whole dose curve; as a rule, active = well fitted curve in the direction sought with a large enough effect; inconclusive = small, poorly fitted or top-dose-only effect, or another doubt; inactive = no such curve, though single readings can be large; an effect the other way counts as inactive or inconclusive. % is set by controls: 0 for no effect and ±100 for the full control effect.
SMILES,VP16 counter,RORg inh,ELG1 DNA repair,IL-1B inflam inh,DT40 TDP1 no CPT,TDP1 cell CPT
CC12CNCC(C)(CN(C(c3ccccc3)c3ccccc3)C1)C2,0.4%,27.2%,-16.7%,-80.7*,13µM*,16.4µM*
Cc1ccccc1NC(=O)c1ccc2nc(N3CCOCC3)sc2c1,?,6.4%,?,-25.9,14.6µM*,18.4µM*
COC(=O)c1cccc(NC(=O)CN2C(=O)C3CCCCC3C2=O)c1 (stereo unspecified),·,·,11.0%,-14.4,-14.2%,-12.9%
S=C(NC1CCCC1)NC1CC1,?,12.6µM*,-7.1%,-3.9,-8.6%,1.2%
O=C(Nc1ccc(Cl)cc1Cl)c1cnn2c1NC(=C1CC1)C=C2C(F)F,·,·,·,·,-28.8%,-8.3%
CCC(CC)C(=O)N(C)c1c(C)nc2c(OCc3ccc(F)c(F)c3)cccn12,·,·,·,17.1,20.6µM*,?
CC(C)CN1CCNC(=O)C1CC(=O)NCc1cnn(-c2cccc(F)c2)c1 (stereo unspecified),-13.2%,-9.0%,?,-0.7,?,3.6%
CC(C)C[C@H](N)c1nnc(S(=O)(=O)Cc2cccc(F)c2)o1,?,6.31µM*,18.1%,?,5.8µM*,5.8µM*
COc1cc(NC(=O)c2noc3c2CC(C)CC3)c(OC)cc1Cl (stereo unspecified),·,·,·,·,-0.2%,23.6%
N#Cc1ccccc1COC(=O)c1cccc(S(=O)(=O)N2CCCC2)c1,·,·,-25.7%,6.6,7.6%,11.6%
COC(=O)c1cccc(-c2cc(Cl)c3c(c2)CC(CNC(=O)c2cccnc2)O3)c1 (stereo unspecified),·,·,·,·,?,16.6%[9.04 µM]
CSc1ncccc1C(=O)OCC(=O)Nc1ccc(C)c(S(=O)(=O)N2CCOCC2)c1,·,·,?,11.9,13µM*,?
Cc1ccc(S(=O)(=O)NCc2ccccc2)cc1C(=O)N1CCCCC1,3.3%,6.2%,-6.1%,2.7,2.2%,-6.5%
O=C1c2cccnc2C(=O)N1CO,-7.9%,-9.9%,0.8%,-18.3,-24.7%,3.5%
Cc1ccc(-n2nc(CO)c(C(=O)NCCCCc3ccccc3)n2)cc1C,·,·,·,·,-18.3%,-16.2%
Cc1c(Nc2nc(-c3ccc(Cl)cc3)cs2)c(=O)n(-c2ccccc2)n1C,5.5%,24.9%,-5.2%,?,10.3µM*,?
Cc1cccc(CN2C(=O)c3ccccc3Sc3ccc(C(=O)NCc4cccs4)cc32)c1,·,·,·,·,-25.9%,-18.2%
Cc1ccc(C(C)(C)C)cc1,3.6%,-8.8%,·,·,·,·
CC(C)[C@H](NS(=O)(=O)c1ccc2c(c1)OCCO2)C(=O)OCC(=O)Nc1ccccc1Cl,-6.0%,-32.9%,-16.3%,19.5,-10.1%,-2.2%
Cc1ccc(O)c(Nc2nc3ccccc3c3nncn23)c1,·,·,·,·,9.2µM*,?
c1ccc(C(c2ccccc2)N2CCC3(CCNCC3)CC2)cc1,-13.9%,?,·,·,2.59µM*,5.8µM*
COc1ccc(C)cc1NC(=S)NNC(=O)c1c(Br)cnn1C,-18.5%,2µM*,?,42.9,?,-25.2%
O=C(COc1cccc2c1CCN(Cc1ccc(Br)cc1)C2=O)NCc1ccco1,-7.6%,?,18.4µM*,-27.6,23.1µM*,18.4µM*

# Screening data as filed in PubChem BioAssay.
